Data reported in ChEMBL document CHEMBL4513216, “Probing the Open Global Health Chemical Diversity Library for Multistage-Active Starting Points for Next-Generation Antimalarials” (ACS Infect Dis, 2020).
Screen size: about 68,000 compounds; about 2,700 (4%) showed an effect of 50% or more. Shown is part of a subset that was picked to be rich in strong results.

test system: Plasmodium berghei; experiment: Screen against P. berghei liver stage (PbLuc), transformed with Luciferase, at 2uM; format: functional, HepG2; settings: tested at 2 uM

Compound	INHIBITION
COCCN1CCCn2cnc(CNC3CCCC3)c2C1	-24.29%
O=C(Nc1ccncc1)C1=NN(c2ccccc2)C(=O)CN1	17.59%
CN(C)CCN1C[C@@H]2CN(S(=O)(=O)c3ccccc3)C[C@@H]2C1=O	19.16%
CCc1[nH]c2c(CNC(=O)C3CCC(=O)NC3)cc(C)cc2c1C (centres undefined)	11.37%
CN1CCCCCC1C(=O)NCCCn1ncc2ccccc21 (centres undefined)	54.78%
CN(Cc1ccncc1)C1CC2(CCN(c3ncc(F)cn3)CC2)C1	-20.67%
O=C(Cc1ccsc1)N1CCN(CCOc2ccccc2)CC1	6.17%
CN(Cc1ccncn1)C(=O)CCc1[nH]nc2c1CCCC2	-2.31%
CO[C@@H]1CC[C@H]2[C@H]1OCCN2C(=O)c1ccc(C)nc1	29.89%
Cc1cc(NC(=O)C(C)Nc2cccc(COCc3ccco3)c2)on1 (centres undefined)	55.52%
Cc1nc(C)n(C2CCCN(C(=O)COc3ccccc3)C2)n1 (centres undefined)	-2.9%
CCc1noc(C(C)N2CCN(C)CC2)n1 (centres undefined)	9.83%
CC(C)CN1CCC(NC(C)c2ccccc2-n2cccn2)CC1 (centres undefined)	12.11%
COc1cc(-n2cccc2)c(Cl)cc1C(=O)NS(C)(=O)=O	1.06%
Cc1noc(C)c1C(=O)N1CC[C@H]2C[C@@H](c3ccncn3)O[C@@H]2C1	1.42%
Cc1nc(C)n(C2CCCN(C(=O)c3cncnc3C)C2)n1 (centres undefined)	62.82%
CC(=O)N(Cc1ncc(C)o1)C1CCN(CCc2cccs2)C1 (centres undefined)	64.16%
FC(F)(F)c1ccnc(N2CCC(c3nccn3CC3CC3)CC2)n1	-0.62%
Cc1cc(C)n(C2=NC(NCCCO)c3c(sc4c3CCCC4)N2)n1 (centres undefined)	30.54%
O=S(=O)(c1cccnc1)N1C[C@H]2CC[C@@H](C1)N(Cc1ccccc1)C2	-11.31%
O=C(COCc1ccccc1)N1CCCC(n2cncn2)C1 (centres undefined)	24.15%
CCc1nc(CN2CCN(C(=O)c3cc(C)nn3C)CC2)cs1	53.98%
O=C1CC2(CCN(Cc3cccnc3)C2)CN1c1cccc(F)c1 (centres undefined)	38.49%
COc1ccccc1CC(=O)NC1CCCc2cn[nH]c21 (centres undefined)	-1.29%
CC(C)N1CCC(C(=O)N2CCC(C(O)c3nccn3C)CC2)CC1 (centres undefined)	6.4%
O=C(C1CCOC1)N1CCN(Cc2ccncc2)c2ncccc2C1 (centres undefined)	31.08%
CC(C)COC[C@H]1CC[C@H]2[C@H](CCN2C(=O)c2ccncc2F)O1	55.49%

Compound	INHIBITION
COc1cc(S(=O)(=O)N2CCc3ccc(Cl)cc32)cc(C(=O)O)c1OC	6.3%
Cc1ccc2c(c1)C(=O)NCC1(CCN(C(=O)c3ccnn3C)CC1)O2	59.27%
CC(C)c1nc2cc(NC(=O)c3n[nH]c4c3CCC4)ccc2n1C	-12.41%
Cc1occc1C(=O)N1CCCS1(=O)=O	29.41%
COc1cccc(OCC(=O)NS(=O)(=O)c2cccnc2)c1	11.09%
CC1(C)CNC(=O)c2nc(C3CCCN(C(=O)C4CC4)C3)[nH]c2C1 (centres undefined)	73.68%
O=C(CC1CN(Cc2ccccc2)CCO1)Nc1ccsc1 (centres undefined)	19.53%
CC(C)NC(=O)c1ccc2c(c1)C(c1nc[nH]n1)CN2S(C)(=O)=O (centres undefined)	-18.52%
Cc1ncncc1-c1ccnc(N(C)C)n1	22.5%
COCCN(Cc1cccc(O)c1)Cc1ccccc1F	35.48%
CN(C)C(=O)[C@@H]1C[C@@H]2CCN(Cc3ccncc3)C[C@@H]2O1	37.6%
CN1C(=O)c2ccc(C(=O)N(Cc3cnn(C)c3)C3CC3)cc2C1=O	21.14%
Cc1ccnc(NC(=O)c2[nH]nc(C(C)C)c2Br)c1	49.43%
NC(=O)COc1ccc(CNCc2ccc(F)c(F)c2)cc1	-52.95%
NC(=O)C1CCN(CC(=O)N(Cc2ccccc2)Cc2nccs2)CC1	26.93%
COc1ccccc1CNC(Cc1cccs1)c1nc(C)c(C)s1 (centres undefined)	46.15%
Cc1c(CN2CC[C@@H](N3CCC(O)CC3)[C@H](O)C2)[nH]c2ccc(F)cc12	51.43%
CC(C)c1cc(C(=O)NC2CCN(CC(N)=O)CC2)nn1C(C)(C)C	0.79%
Nc1ncccc1CN1CCCn2nc(CCC(=O)NC3CC3)cc2C1	26.82%
Cc1ccc(N2CCC(c3cc(Cc4ccccc4)n[nH]3)CC2)nn1	-45.89%
Cc1nc(CNC(=O)Nc2ccc(N(C)C)nc2)sc1C	74.34%
CCn1cnnc1CNC(=O)N(C)Cc1c(F)cccc1Cl	-17.88%
CC(O)C1CCN(C(=O)Nc2nc(-c3ccccc3)ns2)CC1 (centres undefined)	-65.84%
CC(C)N(C(=O)CCc1ccco1)C1CCOCC1	76.6%
CCOCC1c2c(cnn2CC2CC2)CCN1Cc1nccs1 (centres undefined)	26.64%
Cc1n[nH]c(C2CN(C(=O)c3ccc4c(c3)COC4)CCO2)n1 (centres undefined)	67.28%
Cc1nnsc1C(=O)NCc1cccnc1N1CCCC(O)C1 (centres undefined)	41.59%
